Test results as given in PubChem BioAssay (NCI).
Compounds without any hit were thinned out: in the full panel of roughly 83,000, 20% have a hit.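 Step 1: grow cells in 96-well plates. Step 2: add test compound at a single concentration. Step 3: incubate 48 h. Step 4: record percent growth.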 Unmarked numbers belong to inactive results. Calls of active or inactive are those of the source. How the source made its calls: active means growth percent below 10; inactive means the rest.

What was measured:
Assay in all cases: NCI-60 one-dose screen, 48 h (100 = growth as untreated, 0 = no growth, -100 = all killed)
Details in all cases: 10 µM unless noted
NCI-H23 lung = tested on: NCI-H23 lung
NCI-H226 lung = tested on: NCI-H226 lung
NCI-H322M lung = tested on: NCI-H322M lung
HOP-62 NSCLC = tested on: HOP-62 NSCLC
NCI-H460 lung = tested on: NCI-H460 lung
HOP-92 NSCLC = tested on: HOP-92 NSCLC
NCI-H522 lung = tested on: NCI-H522 lung
A549/ATCC NSCLC = tested on: A549/ATCC NSCLC
786-0 renal = tested on: 786-0 renal
COLO 205 colon = tested on: COLO 205 colon
DU-145 prostate = tested on: DU-145 prostate
K-562 leukemia = tested on: K-562 leukemia
MALME-3M melanoma = tested on: MALME-3M melanoma
MDA-MB-231 breast = tested on: MDA-MB-231 breast
RXF 393 renal = tested on: RXF 393 renal
SF-268 CNS = tested on: SF-268 CNS
SF-295 CNS = tested on: SF-295 CNS
SF-539 CNS = tested on: SF-539 CNS
UACC-257 melanoma = tested on: UACC-257 melanoma
M14 melanoma = tested on: M14 melanoma

| SMILES | growth (NCI-H23 lung) | growth (NCI-H226 lung) | growth (NCI-H322M lung) | growth (HOP-62 NSCLC) | growth (NCI-H460 lung) | growth (HOP-92 NSCLC) | growth (NCI-H522 lung) | growth (A549/ATCC NSCLC) | growth (786-0 renal) | growth (COLO 205 colon) | growth (DU-145 prostate) | growth (K-562 leukemia) | growth (MALME-3M melanoma) | growth (MDA-MB-231 breast) | growth (RXF 393 renal) | growth (SF-268 CNS) | growth (SF-295 CNS) | growth (SF-539 CNS) | growth (UACC-257 melanoma) | growth (M14 melanoma) |
| --- | --- | --- | --- | --- | --- | --- | --- | --- | --- | --- | --- | --- | --- | --- | --- | --- | --- | --- | --- | --- |
| c1nc(N2CCOCC2)c2[nH]ccc2n1 | 116% | 114% | 104% | 114% | 104% | 69.8% | 102% | 99.9% | 101% | 113% | 106% | 92.7% | 109% | 107% | 117% | 102% | 112% | 111% | 105% | 103% |
| O=C(CSc1nc2ccc([N+](=O)[O-])cc2[nH]1)Nc1ccc(F)c(Cl)c1 | -7.69% (active) | 7.74% (active) | 37.1% | 35% | 11.1% | -36.9% (active) | -3.92% (active) | 23.4% | 21.9% | 24.7% | 32.2% | 11.9% | -5.67% (active) | 30.8% | 29.7% | 23.8% | 18.1% | 35% | 10.5% | 25.4% |
| CC(C)CCNCC(C)(C)O | 101% | 111% | 106% | 95.5% | 114% | 96.6% | 98.7% | 105% | 111% | 118% | 118% | 109% | 121% | 116% | 117% | 106% | 111% | 101% | 102% | 110% |
| C#C[C@]1(O)CC[C@H]2[C@@H]3CC=C4c5nc(Nc6ccccc6[N+](=O)[O-])sc5CC[C@]4(C)[C@H]3CC[C@@]21C | 86.5% | 80.9% | 72.9% | 69.2% | 55.7% | 72.6% | 73.4% | 62.2% | 5.63% (active) | 86.7% | 55.3% | 8.86% (active) | 51.7% | 52.4% | -44% (active) | 52.8% | -46.1% (active) | -31.5% (active) | 73% | -23.1% (active) |
| O=C(CSc1nc2ccc([N+](=O)[O-])cc2[nH]1)Nc1cccc(Cl)c1 | -2.48% (active) | 12.9% | 62.4% | 35% | 25.3% | -27.9% (active) | 4.64% (active) | 28.9% | 28.6% | 26.4% | 36.3% | 16.4% | 2.51% (active) | 41.1% | 44.5% | 24.3% | 21.7% | 45.2% | 15% | 29.4% |
| ClC1=C(Cl)C(Cl)=C(Cl)C1=Cc1ccccc1 | -58.6% (active) | -73% (active) | -13.2% (active) | -32.7% (active) | -52.6% (active) | -49.1% (active) | -51.1% (active) | -0.255% (active) | -90.3% (active) | -55.6% (active) | -76.4% (active) | 1.01% (active) | -53.7% (active) | -21% (active) | -91.4% (active) | -44.9% (active) | -30.1% (active) | -43.6% (active) | -66.7% (active) | -93.1% (active) |
| NC(=O)c1c(NC(=O)COC(=O)Cc2ccccc2F)sc2c1CCC2 | 99.2% | 94.4% | 126% | 115% | 100% | 89.3% | 85.5% | 103% | 97.6% | 101% | 104% | 139% | 109% | 101% | 109% | 99.6% | 129% | 94.9% | 4.15% (active) | 105% |
| CCOC(=O)CC(c1ccccc1)C(C#N)c1ccccc1 (stereo not given) | 102% | 95.4% | 108% | 96.2% | 105% | 90.9% | 95.9% | 99.3% | 98.7% | 100% | 104% | 108% | 90.9% | 106% | 87.5% | 99.4% | 110% | 109% | 94.2% | 91.8% |
